Experimental data reported in PubChem BioAssay.
Results filed as inconclusive are left out. Active and inactive are the calls of the source.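 Rule for the calls, unless noted: active = differentiation response of at least 50%, scaled between solvent and reference control, from cells with both markers; inactive = the rest.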

What was measured:
[1] = yeast TOR pathway RPL19A-GFP modulators, primary screen, cell-based, S. cerevisiae, multiplex flow cytometry (AID 1862; in the data active = percent of DMSO control GFP below about 86%;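 note: lower values mimic rapamycin by blocking the RPL19A rise seen in DMSO cells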); details: S. cerevisiae RPL19A-GFP strain, flow cytometry fluorescence, 3 h; at 10 µM; stronger effect = lower value
[2] = modulators of MEP2-GFP levels in yeast, primary screen, S. cerevisiae, multiplex flow cytometry (AID 1867;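 active = GFP response, as percent of the DMSO control, above the screen-wide mean plus 3 SD, about 139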;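 note: median GFP channel fluorescence of barcode-gated MEP2-GFP cells measured by flow cytometry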); details: S. cerevisiae MEP2-GFP strain, 3 h, at 10 µM, stronger effect = higher value, 100% means same as DMSO wells
[3] = modulators of CIT2-GFP expression in yeast, primary screen, S. cerevisiae, GFP fusion, multiplex flow cytometry (AID 1870;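 active = percent response above a set limit, the screen-wide mean plus 3 SD, cut at about 130% in these data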;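 note: barcoded CIT2-GFP strain pooled with four other GFP strains with rapamycin as positive control; median GFP fluorescence per well over plate mean of DMSO wells so 100% = DMSO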); details: 3 h, at 10 µM, stronger effect = higher value
[4] = modulators of LAP4-GFP expression in yeast, primary screen, S. cerevisiae, multiplex flow cytometry (AID 1873;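 active = GFP signal, as percent of the solvent control, above the screen mean plus 3 SD, about 149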); details: 3 h, at 10 µM, stronger effect = higher value
[5] = modulators of AGP1-GFP expression in yeast TOR pathway, primary screen, cell-based, multiplex flow cytometry, S. cerevisiae (AID 1887;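 active = GFP signal above the screen-wide mean plus 3 SD, that is over about 124.5% of the solvent control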;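 note: AGP1-GFP fusion strain of S. cerevisiae within a five-strain barcoded multiplex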); details: 3 h, at 10 µM, stronger effect = higher value
[6] = inhibitors of CD8+ T cell-vesicle binding, pilot screen, LFA-1/ICAM-1 modulator project, MLPCN validation set, flow cytometry (AID 2523;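 active = response below a set limit, under 55% cells CD8-positive and vesicle-bound, and CD8 cells' 90th-percentile brightness under 279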;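 for vesicle binding response: mean PE anti-B7-1 fluorescence of CD8+ cells relative to row control; 100% = QL9-loaded vesicles with DMSO vehicle in the same plate row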); details: 2C mouse CD8+ T cells, at 7 µM, stronger effect = lower value; double positive events: measured here: CD8+/vesicle+ event percentage
[7] = molecular target: Integrin beta-1 (Homo sapiens) + Integrin alpha-4 (Homo sapiens) (UniProt P13612+P05556); experiment: inhibition of HUTS-21 binding to VLA-4, pilot screen, VLA-4 allosteric modulator project, U937 cells, HUTS-21 mAb, flow cytometry, validation set (AID 2674;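 active = inhibition above 50%, about 3 SD of the validation set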;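 note: antibody binding induced by the VLA-4 ligand LDV present at three times its Kd; 0% = LDV ligand with antibody and no compound and 100% = antibody without LDV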); details: HUTS-21 LIBS mAb binding, at 6.7 µM, stronger effect = higher value, binding induced by LDV ligand
Sequence of Integrin beta-1 (Homo sapiens) + Integrin alpha-4 (Homo sapiens) (P05556 whole entry, looked up): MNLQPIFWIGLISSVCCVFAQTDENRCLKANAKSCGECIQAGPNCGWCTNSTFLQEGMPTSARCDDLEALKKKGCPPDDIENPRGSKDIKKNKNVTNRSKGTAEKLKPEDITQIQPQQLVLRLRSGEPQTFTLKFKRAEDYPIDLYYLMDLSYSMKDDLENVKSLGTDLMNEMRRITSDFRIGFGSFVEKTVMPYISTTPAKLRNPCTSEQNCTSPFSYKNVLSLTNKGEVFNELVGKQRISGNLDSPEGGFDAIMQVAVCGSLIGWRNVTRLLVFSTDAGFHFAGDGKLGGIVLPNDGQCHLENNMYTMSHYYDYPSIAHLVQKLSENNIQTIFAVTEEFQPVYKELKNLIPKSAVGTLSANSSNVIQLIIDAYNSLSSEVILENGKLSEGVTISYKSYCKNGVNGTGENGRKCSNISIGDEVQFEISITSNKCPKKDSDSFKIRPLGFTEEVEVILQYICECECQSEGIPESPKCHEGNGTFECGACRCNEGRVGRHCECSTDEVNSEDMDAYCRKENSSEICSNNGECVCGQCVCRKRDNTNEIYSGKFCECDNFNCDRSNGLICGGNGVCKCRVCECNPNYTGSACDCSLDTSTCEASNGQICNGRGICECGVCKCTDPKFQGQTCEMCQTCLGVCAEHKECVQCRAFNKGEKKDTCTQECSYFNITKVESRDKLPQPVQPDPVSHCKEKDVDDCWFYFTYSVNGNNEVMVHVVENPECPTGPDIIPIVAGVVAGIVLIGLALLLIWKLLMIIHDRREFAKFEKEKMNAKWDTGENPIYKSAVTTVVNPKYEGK
Sequence of Integrin beta-1 (Homo sapiens) + Integrin alpha-4 (Homo sapiens) (P13612 whole entry, looked up): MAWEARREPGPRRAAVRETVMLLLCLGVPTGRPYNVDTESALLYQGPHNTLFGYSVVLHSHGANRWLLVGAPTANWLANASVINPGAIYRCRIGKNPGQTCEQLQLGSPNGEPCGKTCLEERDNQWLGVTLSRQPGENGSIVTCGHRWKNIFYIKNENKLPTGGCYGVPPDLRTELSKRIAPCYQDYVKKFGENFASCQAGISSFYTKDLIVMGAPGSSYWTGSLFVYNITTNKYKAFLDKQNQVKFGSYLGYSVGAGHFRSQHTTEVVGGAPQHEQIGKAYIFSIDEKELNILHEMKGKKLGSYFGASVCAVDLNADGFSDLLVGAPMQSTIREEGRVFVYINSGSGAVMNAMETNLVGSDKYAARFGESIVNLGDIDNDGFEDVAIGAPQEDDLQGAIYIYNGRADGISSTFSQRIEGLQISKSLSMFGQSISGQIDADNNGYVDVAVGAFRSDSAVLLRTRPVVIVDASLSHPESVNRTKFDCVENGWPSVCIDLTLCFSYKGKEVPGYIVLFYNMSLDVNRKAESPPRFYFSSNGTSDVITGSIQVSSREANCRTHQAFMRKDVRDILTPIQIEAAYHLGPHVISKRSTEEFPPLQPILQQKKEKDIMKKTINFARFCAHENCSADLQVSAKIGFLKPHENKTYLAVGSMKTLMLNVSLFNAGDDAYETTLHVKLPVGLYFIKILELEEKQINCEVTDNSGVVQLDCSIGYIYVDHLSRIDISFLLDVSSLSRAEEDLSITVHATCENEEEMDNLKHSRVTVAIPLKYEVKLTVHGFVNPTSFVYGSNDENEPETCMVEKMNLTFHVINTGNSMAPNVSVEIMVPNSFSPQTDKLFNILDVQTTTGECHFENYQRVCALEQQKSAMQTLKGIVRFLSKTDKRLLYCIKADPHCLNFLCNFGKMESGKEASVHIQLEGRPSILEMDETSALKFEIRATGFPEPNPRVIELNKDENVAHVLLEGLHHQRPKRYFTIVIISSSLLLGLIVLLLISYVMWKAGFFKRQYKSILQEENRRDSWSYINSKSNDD

[8] = superoxide lowering in aged yeast cells, pilot screen, validation compound set (AID 2706;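 active = superoxide response below 65% of plate, a cut near 3 SD across the whole screen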;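 note: yeast exposed to compound for one week at 30 degrees C before staining; 100% = mean of all compound wells on the same plate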); details: S. cerevisiae aging, superoxide DHE fluorescence; at 10 µM; stronger effect = lower value
[9] = molecular target: Beta-adrenergic receptor kinase 1 (Homo sapiens) (UniProt P25098); experiment: GRK2 binders displacing RNA aptamer, biochemical, validation, human GRK2, bead flow cytometry (AID 488806;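 active = aptamer binding inhibition above 30%, about 3 SD of noise from non-fluorescent compounds; inactive = inhibition at or below 30%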); details: bead-bound GRK2, FAM-aptamer displacement, at 10 µM, stronger effect = higher value
Sequence of Beta-adrenergic receptor kinase 1 (Homo sapiens) (P25098 whole entry, looked up): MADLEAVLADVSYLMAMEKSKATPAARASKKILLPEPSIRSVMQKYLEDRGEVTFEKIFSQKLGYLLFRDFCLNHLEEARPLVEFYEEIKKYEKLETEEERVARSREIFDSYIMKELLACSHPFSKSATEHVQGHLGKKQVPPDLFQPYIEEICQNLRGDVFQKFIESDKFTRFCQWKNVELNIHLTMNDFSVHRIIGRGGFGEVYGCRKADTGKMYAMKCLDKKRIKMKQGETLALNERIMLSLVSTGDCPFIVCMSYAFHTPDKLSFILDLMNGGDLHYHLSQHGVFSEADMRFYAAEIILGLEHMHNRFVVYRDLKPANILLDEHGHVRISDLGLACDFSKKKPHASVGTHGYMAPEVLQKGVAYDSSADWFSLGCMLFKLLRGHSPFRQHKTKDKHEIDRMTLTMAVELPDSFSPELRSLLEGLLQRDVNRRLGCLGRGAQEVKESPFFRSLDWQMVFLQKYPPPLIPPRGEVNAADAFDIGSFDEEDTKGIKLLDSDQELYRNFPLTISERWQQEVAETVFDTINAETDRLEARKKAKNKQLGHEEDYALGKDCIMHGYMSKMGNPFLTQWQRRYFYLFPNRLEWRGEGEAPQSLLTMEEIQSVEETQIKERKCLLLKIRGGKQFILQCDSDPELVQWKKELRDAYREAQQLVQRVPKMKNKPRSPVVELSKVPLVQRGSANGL

[10] = molecular target: Beta-2 adrenergic receptor (Homo sapiens) (UniProt P07550); experiment: beta2AR agonists driving receptor internalization, pilot screen, cell-based, FAP fluorogen, flow cytometry, validation set (AID 504459;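 active = percent response above 42, roughly 3 SD of non-fluorescent test compounds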;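 note: agonist-driven loss of surface beta2AR via internalization measured by FAP dye flow cytometry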); details: Am2.2-beta2AR cells, FAP surface receptor flow cytometry; at 10 µM; stronger effect = higher value
Sequence of Beta-2 adrenergic receptor (Homo sapiens) (P07550 whole entry, looked up): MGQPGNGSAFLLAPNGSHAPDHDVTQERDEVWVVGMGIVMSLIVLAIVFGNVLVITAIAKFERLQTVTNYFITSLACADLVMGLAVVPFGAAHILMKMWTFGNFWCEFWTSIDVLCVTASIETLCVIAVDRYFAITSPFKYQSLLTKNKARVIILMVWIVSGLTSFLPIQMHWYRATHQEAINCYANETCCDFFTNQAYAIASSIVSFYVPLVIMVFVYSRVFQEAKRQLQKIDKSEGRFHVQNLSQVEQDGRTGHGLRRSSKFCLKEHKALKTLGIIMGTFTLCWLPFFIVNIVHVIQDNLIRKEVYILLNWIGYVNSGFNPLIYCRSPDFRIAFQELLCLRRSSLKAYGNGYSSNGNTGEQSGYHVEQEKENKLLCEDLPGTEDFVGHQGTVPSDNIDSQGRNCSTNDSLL

[11] = molecular target: AP-2 complex subunit beta (Homo sapiens) (UniProt P63010); experiment: inhibitors of arrestin peptide binding to AP2, pilot screen, biochemical, validation set, GST-AP2 beads, flow cytometry (AID 504541;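 active = inhibition above 54%, about 3 SD of non-fluorescent compounds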;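 note: AP2 carries R879A mutation and is captured from E. coli lysate; bead-bound FITC arrestin peptide fluorescence measuring arrestin peptide binding to AP2; 0% = DMSO wells and 100% = excess unlabeled arrestin peptide control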); details: FITC arrestin peptide, at 10 µM, stronger effect = higher value, AP2 beta2 appendage fragment, R879A mutant
Sequence of AP-2 complex subunit beta (Homo sapiens) (P63010 whole entry, looked up, the tested form may be a part, one chain of several): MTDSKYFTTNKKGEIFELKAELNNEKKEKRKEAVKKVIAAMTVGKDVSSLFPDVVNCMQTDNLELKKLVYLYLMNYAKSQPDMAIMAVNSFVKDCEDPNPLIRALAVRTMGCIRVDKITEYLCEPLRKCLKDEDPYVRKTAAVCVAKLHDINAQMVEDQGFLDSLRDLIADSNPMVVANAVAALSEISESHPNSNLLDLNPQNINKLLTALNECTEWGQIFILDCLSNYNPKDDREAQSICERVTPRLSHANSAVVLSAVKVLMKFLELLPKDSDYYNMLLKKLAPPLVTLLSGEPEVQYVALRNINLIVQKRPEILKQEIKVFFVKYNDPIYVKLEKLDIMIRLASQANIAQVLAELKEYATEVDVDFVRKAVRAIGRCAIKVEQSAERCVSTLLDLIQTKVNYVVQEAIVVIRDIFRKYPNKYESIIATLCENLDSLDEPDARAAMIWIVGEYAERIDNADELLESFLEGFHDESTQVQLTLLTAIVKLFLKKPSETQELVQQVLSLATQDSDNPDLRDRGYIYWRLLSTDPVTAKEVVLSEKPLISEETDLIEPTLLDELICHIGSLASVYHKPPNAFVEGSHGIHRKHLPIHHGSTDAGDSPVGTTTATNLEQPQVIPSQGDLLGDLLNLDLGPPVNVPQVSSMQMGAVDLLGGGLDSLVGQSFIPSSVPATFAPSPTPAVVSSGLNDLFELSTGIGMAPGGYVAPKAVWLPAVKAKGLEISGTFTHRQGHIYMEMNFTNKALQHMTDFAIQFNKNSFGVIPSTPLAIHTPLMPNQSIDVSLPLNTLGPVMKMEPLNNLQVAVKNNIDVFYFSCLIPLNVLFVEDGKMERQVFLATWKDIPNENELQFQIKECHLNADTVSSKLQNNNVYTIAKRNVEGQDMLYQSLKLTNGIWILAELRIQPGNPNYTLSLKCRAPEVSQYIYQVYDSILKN

[12] = yeast V-ATPase proton transport modulators, S. cerevisiae, pHLuorin, HTS validation (AID 504600; in the data active = response above about 15%;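 note: plate controls were DMSO for no effect and reference compound for full effect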); details: S. cerevisiae pHLuorin cytosolic pH, at 10 µM, stronger effect = higher value
[13] = tested on: anti-desmoglein-3 scFv antibody binding to human DSG3; experiment: inhibitors of anti-DSG3 scFv binding to DSG3, pilot screen, biochemical, validation compound set, bead-based, flow cytometry (AID 588368;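 active = binding below the plate cutoff, the plate median minus 3 SD, with a reading above zero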;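 note: signal is the median channel fluorescence of bead-bound GFP antibody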); details: Protein G beads, DSG3-Fc, scFv-GFP binding, at 10 µM, stronger effect = lower value
[14] = inhibitors of fungal efflux pumps CDR1, CDR2, MDR1, pilot screen, validation compound set, multiplex, phenotypic (AID 588506;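 active = efflux inhibition above 0.42, the validation set average plus 4 SD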;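 note: Nile Red retained in cells so higher fluorescence means more efflux inhibition; 0 = negative control wells and 1 = enniatin B 25 µM full block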); details: S. cerevisiae pump-expressing triplex, Nile Red efflux flow cytometry; at 10 µM; stronger effect = higher value; the pumps come from Candida albicans
[15] = molecular target: ATP-binding cassette sub-family B member 6 (Homo sapiens) (UniProt Q9NP58); experiment: ABCB6 transporter inhibitors, pilot screen, K562-ABCB6 cells, flow cytometry, validation set (AID 588550;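 active = inhibition above the screen-wide mean plus 3 SD, about 51%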;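 note: 0% = DMSO wells and 100% = benzethonium chloride 70 µM positive control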); details: K562-ABCB6 porphyrin accumulation, 1 h, at 10 µM, stronger effect = higher value
Sequence of ATP-binding cassette sub-family B member 6 (Homo sapiens) (Q9NP58 whole entry, looked up): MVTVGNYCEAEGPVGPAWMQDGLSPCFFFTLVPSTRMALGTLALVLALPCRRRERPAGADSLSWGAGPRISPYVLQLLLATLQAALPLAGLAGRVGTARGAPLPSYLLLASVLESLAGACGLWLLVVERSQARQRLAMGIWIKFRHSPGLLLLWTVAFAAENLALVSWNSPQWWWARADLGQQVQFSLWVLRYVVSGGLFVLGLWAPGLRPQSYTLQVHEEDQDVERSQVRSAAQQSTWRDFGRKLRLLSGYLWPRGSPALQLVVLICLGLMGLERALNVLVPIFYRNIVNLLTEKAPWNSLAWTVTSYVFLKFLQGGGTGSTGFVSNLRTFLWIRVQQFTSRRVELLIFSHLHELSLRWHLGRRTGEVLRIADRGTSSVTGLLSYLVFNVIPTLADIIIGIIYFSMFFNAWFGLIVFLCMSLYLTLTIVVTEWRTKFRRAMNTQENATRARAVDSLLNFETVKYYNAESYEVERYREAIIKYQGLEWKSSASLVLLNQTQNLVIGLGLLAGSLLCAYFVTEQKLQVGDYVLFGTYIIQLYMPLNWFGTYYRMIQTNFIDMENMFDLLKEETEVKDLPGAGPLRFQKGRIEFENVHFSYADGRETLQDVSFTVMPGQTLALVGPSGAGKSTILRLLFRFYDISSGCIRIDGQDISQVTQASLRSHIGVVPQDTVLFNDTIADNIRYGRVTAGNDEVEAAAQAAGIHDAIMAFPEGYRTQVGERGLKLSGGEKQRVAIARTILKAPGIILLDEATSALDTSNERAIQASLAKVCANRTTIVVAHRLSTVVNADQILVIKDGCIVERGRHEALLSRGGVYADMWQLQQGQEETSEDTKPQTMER

[16] = promoters of myeloid differentiation in arrested cells, primary screen, cell-based, GFP/MAC1 double positive, flow cytometry, validation set (AID 588685); details: ER-HoxA9 marrow cells, stronger effect = higher value, normalized: vehicle 0, fulvestrant 100;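 note: compound exposure lasts four days before antibody staining and flow analysis; 0% = DMSO wells and 100% = 5 µM fulvestrant positive control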

COc1c2ccoc2nc2c(OC)cccc12
inactive: percent of DMSO control GFP [1] 105% | GFP response vs DMSO [2] 101% | percent response of DMSO control [3] 95.8% | GFP response vs DMSO [4] 102% | GFP response, % of DMSO [5] 105% | vesicle binding response [6] 5040% | inhibition [7] 21.4% | superoxide response (% of plate) [8] 82.1% | aptamer binding inhibition [9] 5% | response [10] -6.43% | inhibition [11] -5.75% | response [12] 0.27% | binding (% of control) [13] 97.2% | efflux inhibition (fraction of control) [14] -0.13 | inhibition [15] 6% | differentiation response [16] -15.2%
64.2%: double positive events [6]

CCN(CCCCCN(C)C)Cc1cc2ccccc2o1
inactive: percent of DMSO control GFP [1] 101% | GFP response vs DMSO [2] 101% | percent response of DMSO control [3] 94.8% | GFP response vs DMSO [4] 112% | GFP response, % of DMSO [5] 106% | vesicle binding response [6] 206% | inhibition [7] -0.43% | superoxide response (% of plate) [8] 79.9% | aptamer binding inhibition [9] -1% | response [10] -3.86% | inhibition [11] -2.46% | response [12] 0.31% | binding (% of control) [13] 102% | efflux inhibition (fraction of control) [14] -0.06 | inhibition [15] 10% | differentiation response [16] 5.6%
64.4%: double positive events [6]

O=C(NCc1ccc(N2CCCC2=O)cc1)c1cccc(Cl)c1
inactive: percent of DMSO control GFP [1] 102% | GFP response vs DMSO [2] 101% | percent response of DMSO control [3] 111% | GFP response vs DMSO [4] 105% | GFP response, % of DMSO [5] 99.4% | vesicle binding response [6] 215% | inhibition [7] -1.49% | superoxide response (% of plate) [8] 101% | aptamer binding inhibition [9] 1% | response [10] -4.33% | inhibition [11] 7.63% | response [12] -1.49% | binding (% of control) [13] 106% | efflux inhibition (fraction of control) [14] -0.14 | inhibition [15] 0% | differentiation response [16] -5.62%
57.4%: double positive events [6]

CCn1nc(C(=O)O)c(=O)c2cc3c(cc21)OCO3
inactive: percent of DMSO control GFP [1] 103% | GFP response vs DMSO [2] 104% | percent response of DMSO control [3] 104% | GFP response vs DMSO [4] 90.7% | GFP response, % of DMSO [5] 98.3% | vesicle binding response [6] 726% | inhibition [7] 14.1% | superoxide response (% of plate) [8] 92.7% | aptamer binding inhibition [9] 2% | response [10] -7.41% | inhibition [11] -8.41% | binding (% of control) [13] 98.4% | efflux inhibition (fraction of control) [14] -0.1 | inhibition [15] -8% | differentiation response [16] 13.9%
active: response [12] 61.9%
55.1%: double positive events [6]

Oc1[nH]c2ccccc2c1C1=NCCCC1
inactive: percent of DMSO control GFP [1] 102% | GFP response vs DMSO [2] 105% | percent response of DMSO control [3] 96% | GFP response vs DMSO [4] 99.4% | GFP response, % of DMSO [5] 106% | vesicle binding response [6] 161% | inhibition [7] -3.18% | superoxide response (% of plate) [8] 84.9% | aptamer binding inhibition [9] 8% | response [10] 17.8% | inhibition [11] -15.4% | response [12] 1.51% | binding (% of control) [13] 102% | efflux inhibition (fraction of control) [14] -0.12 | inhibition [15] 11% | differentiation response [16] 0%
63.2%: double positive events [6]

COC(=O)c1ccc(-c2ncc(-c3cccc4ccccc34)o2)cc1
inactive: percent of DMSO control GFP [1] 98.2% | GFP response vs DMSO [2] 104% | percent response of DMSO control [3] 105% | GFP response vs DMSO [4] 125% | GFP response, % of DMSO [5] 109% | vesicle binding response [6] 170% | inhibition [7] -29.2% | superoxide response (% of plate) [8] 97.3% | aptamer binding inhibition [9] -1% | response [10] -17.7% | inhibition [11] 21.1% | response [12] -15.9% | binding (% of control) [13] 90.5% | efflux inhibition (fraction of control) [14] 0.17 | inhibition [15] 1% | differentiation response [16] 6.83%
61.1%: double positive events [6]

C=CCC1(O)C(=O)N2C(=C1C(=O)N1CCOCC1)c1ccccc1CC2(C)C (stereo not given)
inactive: percent of DMSO control GFP [1] 99.4% | GFP response vs DMSO [2] 108% | percent response of DMSO control [3] 101% | GFP response vs DMSO [4] 95.3% | GFP response, % of DMSO [5] 99.9% | vesicle binding response [6] 38.1% | inhibition [7] -2.53% | superoxide response (% of plate) [8] 111% | aptamer binding inhibition [9] 1% | response [10] -4.96% | inhibition [11] 23.5% | response [12] -6.09% | binding (% of control) [13] 95.5% | efflux inhibition (fraction of control) [14] 0.24 | inhibition [15] -7% | differentiation response [16] 0.24%
55.4%: double positive events [6]

COc1cccc(CN2C(=O)N(C(C)C)C(N(O)C(=O)NC(C)C)C2(C)C)c1OC (stereo not given)
67.3%: double positive events [6]
inactive: percent of DMSO control GFP [1] 98.2% | GFP response vs DMSO [2] 103% | percent response of DMSO control [3] 115% | GFP response vs DMSO [4] 97.3% | GFP response, % of DMSO [5] 101% | vesicle binding response [6] 216% | inhibition [7] -11.9% | superoxide response (% of plate) [8] 84.9% | aptamer binding inhibition [9] -1% | response [10] -7.26% | inhibition [11] -6.77% | response [12] -0.84% | binding (% of control) [13] 97.4% | efflux inhibition (fraction of control) [14] -0.04 | inhibition [15] 26% | differentiation response [16] 7.09%

COCCNC(=O)CSc1ccc(Cl)cc1
inactive: percent of DMSO control GFP [1] 104% | GFP response vs DMSO [2] 106% | percent response of DMSO control [3] 105% | GFP response vs DMSO [4] 88.7% | GFP response, % of DMSO [5] 103% | vesicle binding response [6] 245% | inhibition [7] -0.45% | superoxide response (% of plate) [8] 112% | aptamer binding inhibition [9] 1% | response [10] -6.87% | inhibition [11] 7.8% | response [12] -1.2% | binding (% of control) [13] 92% | efflux inhibition (fraction of control) [14] 0.14 | inhibition [15] 10% | differentiation response [16] -12.5%
62.8%: double positive events [6]

Cc1ccc(O)c(CCc2ccccc2)n1
inactive: percent of DMSO control GFP [1] 100% | GFP response vs DMSO [2] 109% | percent response of DMSO control [3] 94.2% | GFP response vs DMSO [4] 90.7% | GFP response, % of DMSO [5] 98.3% | vesicle binding response [6] 222% | inhibition [7] -4.6% | superoxide response (% of plate) [8] 106% | aptamer binding inhibition [9] 2% | response [10] -1.92% | inhibition [11] 3.07% | response [12] 0.6% | binding (% of control) [13] 98.4% | efflux inhibition (fraction of control) [14] -0.04 | inhibition [15] 19% | differentiation response [16] 6.11%
61.6%: double positive events [6]
